Reference: PubChem BioAssay
Results with a measured potency or affinity are listed apart. Values without a mark were called inactive. Calls of active or inactive are those of the source.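 The calls were made as follows: active = a dose-response fit showing signal loss, with half-maximal concentration no higher than twice the top tested dose; inconclusive = flat fit between 30% and 70% signal loss, or poor fit; inactive = the rest.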

assay: HepG2 cell cytotoxicity, dose response, cytotoxicity control, cherry-picks, set 2 (AID 687002); details: HepG2 viability, ATP luminescence (CellTiter-Glo), 48 h; series mostly up to 26 µM; activity change, negative = cytotoxicity: at the top concentration

Row | SMILES | activity change, negative = cytotoxicity | outcome
1 | COc1cccc(S(=O)(=O)Nc2ccc3c(c2)OC[C@@H](C)NC[C@H](C)[C@@H](OC)CN(C)C3=O)c1 | -3.68% | –
2 | O=S1(=O)CCC(N=Cc2cc(Br)ccc2O)C1 (centres undefined) | 2.1% | –
3 | CC(C)(C)SCCNC(=O)CN(c1ccccc1)S(=O)(=O)c1ccccc1 | -1.15% | –
4 | Cc1noc(C)c1S(=O)(=O)Nc1ccc2c(c1)C(=O)N([C@@H](C)CO)C[C@@H](C)[C@H](CN(C)Cc1ccc3c(c1)OCO3)OCCCC[C@H](C)O2 | -14.7% | –
5 | CCC(C)c1ccc(NC(=S)N2CCN(c3ccccn3)CC2)cc1 (centres undefined) | -9.79% | –
6 | C[C@H]1CN([C@@H](C)CO)C(=O)Cc2cc(NS(=O)(=O)c3cn(C)cn3)ccc2O[C@@H]1CN(C)Cc1ccc(Oc2ccccc2)cc1 | 8.88% | –
7 | Cc1cccc(C)c1NC(=O)C1(NC(=O)C2CCC(=O)N2)CCCCC1 (centres undefined) | 7.97% | –
8 | C[C@H]1CN([C@@H](C)CO)C(=O)c2cc(-c3ccccc3)cnc2O[C@@H]1CN(C)C(=O)c1ccccn1 | 2.87% | –
9 | CCOC(=O)NCc1ccc2[nH]c(C)cc2c1 | -18.7% | –
10 | Cc1ccccc1NC(=O)C(NC1CCCCC1)C(C)C (centres undefined) | 9.88% | –
11 | CC(NC(=O)COc1ccccc1Cl)c1ccccc1 (centres undefined) | 8.56% | –
12 | O=C(CSc1ncnc2c1cnn2-c1ccc(F)cc1)NCC1CCCO1 (centres undefined) | -4.49% | –
13 | Cc1noc(C)c1NC(=O)N(C)C[C@H]1OCCCC[C@@H](C)Oc2ccc(NC(=O)NC(C)C)cc2C(=O)N([C@H](C)CO)C[C@H]1C | 9.01% | –
14 | O=C(c1cccs1)N1CCN(c2nc3ccccc3s2)CC1 | 9.92% | –
15 | COC(=O)C1=C(C)N(Cc2ccc(F)cc2)C(=S)NC1c1ccc(F)cc1 (centres undefined) | 3.13% | –
16 | COc1ccc(N(C)C(=O)c2cn(CC(C)C)c(=O)c3cc(OC)c(OC)cc23)c(OC)c1 | -15.6% | –
17 | CCNC(=O)CN(c1ccc(C)cc1)S(=O)(=O)c1ccc(SC)cc1 | -11.6% | –
18 | O=C(c1cccnc1)N1C[C@H]2[C@@H](c3ccccc31)[C@@H](CO)N2C(=O)Nc1ccc(F)cc1 | -4.06% | –
19 | COC(=O)C1=C(C)N(Cc2ccc(Cl)cc2)C(=S)NC1c1cccc(OC)c1 (centres undefined) | – | inactive
20 | Cc1ccc(C(=O)n2nnc3ccccc32)cc1[N+](=O)[O-] | -0.078% | –

Row | SMILES | activity change, negative = cytotoxicity | outcome
21 | C[C@@H]1CCCCO[C@H](CN(C)Cc2ccccc2)[C@H](C)CN([C@@H](C)CO)C(=O)c2cc(NS(=O)(=O)c3cccs3)ccc2O1 | -0.718% | –
22 | O=C(C[C@@H]1CC[C@H](NC(=O)Cc2ccccn2)[C@@H](CO)O1)NCCc1ccccc1 | -2.79% | –
23 | Cc1ccc(NC(=O)C(=O)NCCCN2CCCC2=O)c(C)c1 | -15.9% | –
24 | CO[C@@H]1CN(C)C(=O)c2ccc(NS(=O)(=O)c3ccc(Oc4ccccc4)cc3)cc2OC[C@H](C)NC[C@H]1C | -6.04% | –
25 | O=C(c1ccco1)N1N=C(c2cccs2)CC1c1ccco1 (centres undefined) | -4.07% | –
26 | Fc1ccc(CNC(=S)NCc2cccc(Cl)c2)cc1 | -7.39% | –
27 | C[C@H](CO)N1C[C@H](C)[C@H](CN(C)Cc2ccc(Cl)c(Cl)c2)Oc2c(NC(=O)Nc3ccccc3)cccc2C1=O | 56.6% | –
28 | CCCN1C(=O)C(O)(C2CC(=O)CC(C)(C)O2)c2ccccc21 (centres undefined) | -6.48% | –
29 | Cc1cc(C)cc(OCC(=O)NC(C)c2ccccc2)c1 (centres undefined) | 1.8% | –
30 | Cc1ccc(C2CC(c3cccs3)=NN2C(=O)c2ccc(Br)o2)cc1 (centres undefined) | 1.84% | –
31 | Cc1ccccc1N(CC(=O)NCCSC1CCCCC1)S(=O)(=O)c1ccccc1 | 3.32% [at 12 µM] | –
32 | Cc1ccc(OCC(=O)NC(C)c2ccccc2)cc1 (centres undefined) | -3.42% | –
33 | COc1ccc(N2CCN(C(=O)CSc3ncnc4c3cnn4-c3ccccc3C)CC2)cc1 | -6.86% | –
34 | CC(C)NC(=O)Nc1ccc2c(c1)C(=O)N([C@@H](C)CO)C[C@@H](C)[C@@H](CN(C)C(=O)NC1CCCCC1)OCCCC[C@H](C)O2 | 1.23% [at 23.5 µM] | –
35 | COCCN1C(=O)CCC1(C)C(=O)Nc1c(C)cccc1C (centres undefined) | -4.16% | –
36 | C[C@@H]1CN([C@H](C)CO)C(=O)c2cccc(NC(=O)c3ccncc3)c2O[C@H]1CN(C)C(=O)Nc1ccc(C(F)(F)F)cc1 | -2.45% [at 23.5 µM] | –
37 | Cc1ccc(C(=O)Nc2ccc3ncccc3c2)cc1 | -4.7% | –
38 | CC=Cc1ccc2n(c1=O)C[C@@H]1[C@@H](CO)[C@H](C(=O)NCc3ccc4c(c3)OCO4)[C@H]2N1C(=O)C1CC1 (mixture of isomers) | 10.9% | –
39 | Cc1ccc(C2CCN(C(=S)NC3CCCCC3)C2)cc1 (centres undefined) | 9.8% | –
